Test results from PubChem BioAssay AID463173 (ICCB-Longwood Screening Facility, Harvard Medical School, 2010).
Screen size: about 52,000 compounds; about 1,700 (3.3%) were called active. The sample holds actives, similar compounds and a random draw of the others, so the mix is not that of the screen. Values without a mark were called inactive. Cut-off read from the data, not from the text of the source: active = survival mostly below about 52% (no sharp cut-off); inactive = mostly above about 56%.

The compounds below were run on Wild type (assay: growth inhibition of S. aureus wild type versus tarO mutant, primary screen, teichoic acid synthesis inhibitors, RN4220, OD600 (AID 463173)). Conditions: S. aureus RN4220 wild type/DeltatarO growth, OD600, 18 h, stronger effect = lower value, screened at 18.75 µg/mL (by protocol).
For Cc1ccc(S(=O)(=O)NCC(c2ccco2)N2CCOCC2)cc1 (stereo not given), the survival was 78%.
For CCOc1ccccc1NC(=O)CSc1nc(-c2cccs2)cc(C(F)(F)F)n1, the survival was 83%.
In the case of CCCN1CCN(c2nnc(-n3cccc3C(=O)Nc3cc(Cl)ccc3C)s2)CC1, the survival is reported as 82%.
Compound Cc1cccc(CCNC(=O)c2nn(C)c3c2CSc2ccccc2-3)c1 has a survival of 87%.
For Cc1cc(C)cc(NC(=O)c2cc(C)nc3c2c(C)nn3-c2ccccc2)c1, the survival was -6% (active).
With CCOC(=O)C1CCN(c2c(C(=O)c3ccc(OC)cc3)cnc3ccccc23)CC1 the survival was 125%.
Work on CCOC(=O)c1c(C)[nH]c(C)c1S(=O)(=O)N1CCC(C(=O)NCc2ccc(C)cc2)CC1 yielded a survival of 71%.
CCn1c2c(c(=O)n3ncc(C(=O)Nc4ccc(F)c(Cl)c4)c13)CN(Cc1ccc(OC)cc1)CC2 was tested, and the survival was -1% (active).
CCOc1ccc(/C=C/C(=O)Nc2sc3c(c2C(=O)OC)C(C(=O)OC)CC3)cc1 (stereo not given) was tested, and the survival was 75%.
Compound O=c1n(Cc2cccc(F)c2)c2ccccc2c2nc(-c3ccccc3)nn12 has a survival of 34%.
CCCCN1CC(c2nc3ccccc3n2CCCCOc2ccccc2C)CC1=O (stereo not given) was tested, and the survival was 15% (active).
NC(=O)CSc1nnc(C2CC2)n1Cc1ccccc1 gave a survival of 93%.
Cc1cccc(Cn2c(-c3cccc(Br)c3)nc3ccccc32)c1 was tested, and the survival was 124%.
Compound COc1cccc(-c2nn(C)c3sc(C(=O)N4CCN(c5cccc(C)c5)C(C)C4)cc23)c1 (stereo not given) has a survival of 72%.
For CC(C)CS(=O)(=O)c1oc(-c2ccc(F)cc2)nc1S(=O)(=O)c1ccccc1, the survival was 3% (active).
COCCNC(=O)c1cc(-c2cccc(Cl)c2)on1 gave a survival of 136%.
CCN1CCOC(=O)C1CC(=O)Nc1ccc(Br)cc1 (stereo not given) was tested, and the survival was 38%.
In the case of CCOc1cc(Br)c(C2C(C(=O)OC)=C(C)NC3=C2C(=O)c2ccccc23)cc1OCC (stereo not given), the survival is reported as 96%.
Cc1c(NC(=O)C(C)(C)Oc2ccc(Cl)cc2)cccc1-c1nc2ncccc2o1 was tested, and the survival was -3% (active).
In the case of Cc1ccccc1NS(=O)(=O)c1ccc2[nH]cc(C(=O)NC3CCCCC3)c(=O)c2c1, the survival is reported as 80%.
CCOc1ccccc1NC(=O)c1c(NC(=O)c2ccccc2C)sc2c1CCC(C)C2 (stereo not given) was tested, and the survival was 75%.
Work on Cc1c(-c2ccccc2)c(=O)oc2ccc(OC(=O)N3CCOCC3)cc12 yielded a survival of 78%.
With Cc1cc(S(=O)(=O)C(CNC(=O)COc2ccccc2)c2cccs2)ccc1F (stereo not given) the survival was 153%.
In the case of COc1ccc(OC)c(NC(=O)N2CCC(CN3CCCCC3)CC2)c1, the survival is reported as 70%.
Work on CC1CCN(S(=O)(=O)c2cc(C(=O)N3CCN(c4ccccc4F)CC3)n(C)c2)CC1 yielded a survival of 65%.
Work on Cc1cccc(N2CCN(c3nc4ccccc4c4nnc(C)n34)CC2)c1C yielded a survival of 98%.
In the case of O=Nc1c(O)n2c3c(cccc13)CCC2, the survival is reported as 124%.
Compound Cc1cc(C)n(-c2nc3cc(Cl)ccc3nc2N2CCN(c3ccccc3F)CC2)n1 has a survival of 68%.
CCN1CCN(c2c(S(=O)(=O)c3ccc(OC)cc3)cnc3cc(OC)c(OC)cc23)CC1 showed a survival of 77%.
For Cc1cc(C)cc(OCC(=O)Nc2c(C(=O)c3ccccc3)oc3ccccc23)c1, the survival was 78%.
Work on O=C(Nc1ccc(NC(=O)c2cc3ccccc3o2)cc1)c1ccccc1 yielded a survival of 80%.
Compound Cc1cc(C)c(NC(=O)Cn2c(=O)n(Cc3ccc(C(=O)NCc4ccc5c(c4)OCO5)cc3)c(=O)c3ccccc32)c(C)c1 has a survival of 83%.
In the case of COc1cc(CNc2ccc3c(c2)ncn3C(C)C)cc(OC)c1OC, the survival is reported as 66%.
COC(=O)c1ccc(Cl)cc1NC(=O)N(Cc1ccc(OC)cc1)C1CCN(C(C)=O)CC1 was tested, and the survival was -6% (active).
CCCN1C(=O)C(NC(=O)c2ccccc2OC)(C(F)(F)F)C(C(=O)OC)=C1C (stereo not given) was tested, and the survival was 78%.
For COc1ccc(OCC(=O)NC2CC(=O)N(c3cccc(OC)c3)C2)cc1 (stereo not given), the survival was -3% (active).
With COC(=O)c1ccc(NC(=O)Cn2nc(C(=O)Nc3ccc(C)cc3)ccc2=O)cc1 the survival was 85%.
In the case of CCN(CC)S(=O)(=O)c1ccc(S(=O)(=O)NCc2ccc3c(c2)OCO3)cc1, the survival is reported as 108%.
With COc1ccc(C(=O)Nc2ccc(C(=O)OCc3cc(=O)n4nc(C5CC5)sc4n3)cc2)cc1 the survival was -3% (active).
Compound Cc1ccccc1CSc1nc(-c2cccc(F)c2)nc2c1Cc1c(CO)cnc(C)c1O2 has a survival of 85%.
O=C(CC1(O)C(=O)N(Cc2ccccc2)c2ccc(Br)cc21)c1ccccc1 (stereo not given) was tested, and the survival was 30%.
For CCc1ccccc1NC(=O)CC(c1ccc(F)cc1)N1Cc2ccccc2C1=O (stereo not given), the survival was 121%.
Work on O=c1c2sc3ccccc3c2n(Cc2cccc(Cl)c2)c(=O)n1Cc1ccco1 yielded a survival of 68%.
For CCOc1ccc(OCC)c(NC(=O)c2cnc(SC)nc2-c2ccccc2)c1, the survival was 0% (active).
CC(C)CCNC(=O)Nc1ccc2c(c1)N(C)C(=O)c1ccccc1S2 showed a survival of 135%.
CC1CCCCN1c1nc(-c2ccc(C(C)(C)C)cc2)nc2ccccc12 (stereo not given) was tested, and the survival was 1% (active).
COc1ccccc1NC(=O)CCCc1nnc2n(C)c(=O)c3sccc3n12 was tested, and the survival was 97%.
Compound Cc1ccc(Nc2c(-c3ccc(C)cc3)nc3ccc(C)cn23)cc1 has a survival of 121%.
In the case of CN1CCN(CCCNC(=O)c2cnn(-c3ccc(F)cc3)c2-n2cccc2)CC1, the survival is reported as 84%.
With COc1cc(Cl)c(C)cc1NC(=O)c1cnn(-c2ccc(C)cc2)c1-n1cccc1 the survival was 65%.
For COCCc1nn2c(=O)cc(COC(=O)c3ccccc3C)nc2s1, the survival was -6% (active).
With COC(=O)c1ccccc1NC(=O)NCCc1c(C)nn(C)c1C the survival was 82%.
With Cc1cc(C(F)(F)F)nn1-c1nc(-c2ccccc2)cc(C(F)(F)F)n1 the survival was 13% (active).
Cc1ccc(-n2ncc3c(Nc4ccc(Oc5ccccc5)cc4)ncnc32)cc1 gave a survival of 74%.
In the case of COC(=O)CSc1ncc2c(n1)-c1ccccc1N(Cc1cccc(F)c1)S2(=O)=O, the survival is reported as 70%.
Cc1cc(C)n2nc(-c3ccccc3)cc2n1 showed a survival of 116%.
Compound COc1ccccc1NC(=O)C(Cc1ccccc1)NS(=O)(=O)c1ccc2c(c1)CCN2C(C)=O (stereo not given) has a survival of 80%.
CCc1cccc(NC(=O)CSc2nc3ccccc3nc2N2CCCCC2)c1 was tested, and the survival was -13% (active).
Cc1nn2c(C)c(C(=O)NCc3ccc(OC(C)C)cc3)cnc2c1-c1ccc(F)cc1 gave a survival of 76%.
In the case of CCNc1nc(NCC)nc(N(n2cnnc2)S(=O)(=O)c2ccc(C)cc2)n1, the survival is reported as 45%.
Compound Cc1ccccc1C(=O)Nc1ccc2c(c1)CCCN2C(=O)c1cccs1 has a survival of 77%.
Cc1ccc(C(=O)N2CCC(C(N)=O)CC2)cc1NC(=O)c1nsc2ccccc12 showed a survival of 72%.
In the case of Cc1cc(Cl)ccc1NC(=O)CCn1nc(C)c2c(C)n(-c3ccccc3)nc2c1=O, the survival is reported as 68%.
With Cc1cc(F)ccc1S(=O)(=O)Nc1ccc2oc3c(c2c1)CC(C)CC3 (stereo not given) the survival was -6% (active).
CCOc1ccc(C(=O)c2cn(Cc3ccccc3OC)c3cc4c(cc3c2=O)OCCO4)cc1 showed a survival of 80%.
In the case of CCc1cccc(NC(=O)CN(C)S(=O)(=O)c2ccc3c(c2)CCCN3C(C)=O)c1, the survival is reported as 83%.
In the case of CCC(=O)N1CCc2cc(S(=O)(=O)NCCC(=O)Nc3ccc(CC)cc3)ccc21, the survival is reported as 73%.
For Cc1ccccc1NC(=O)Cn1c(=O)n(CCCC(=O)NCc2ccc3c(c2)OCO3)c(=O)c2ccccc21, the survival was 91%.
Cc1ccc(NC(=O)CN2C(=O)c3ccccc3Sc3ccc(C(=O)N4CCCC4)cc32)cc1 showed a survival of 64%.
O=C(Nc1ccc2nc(C3CC3)n(Cc3ccccc3)c(=O)c2c1)C1CC1 gave a survival of 104%.
In the case of Cc1ccccc1CN1C(=O)c2ccccc2Sc2ccc(C(=O)NC(C)c3ccccc3)cc21 (stereo not given), the survival is reported as 81%.
In the case of CCCCN(C)CC(O)Cn1cc(/C=C/C(=O)c2ccc(Br)cc2)c2ccccc21 (stereo not given), the survival is reported as 15% (active).
With Oc1ccc(/C=C/c2nc(-c3ccccc3O)n(-c3ccccc3)n2)c(O)c1 the survival was -1% (active).
For COc1cc2ccccc2cc1C(=O)Nc1cccc(-c2nc3cc(C)ccc3o2)c1C, the survival was 75%.
In the case of O=S(=O)(Nc1nc2n(n1)C(c1ccc(F)cc1)C=C(c1ccccc1)N2)c1ccccc1 (stereo not given), the survival is reported as 74%.
Work on CCc1ccc(OCC(=O)Nc2ccc3oc(-c4ccc(OC)cc4)nc3c2)cc1 yielded a survival of 79%.
CCn1cnc2cc(NCc3ccc(N(C)C)cc3)ccc21 showed a survival of 94%.
In the case of CCn1c(SCC(=O)N(C2CCCCC2)C2CCCCC2)nnc1C(C)C, the survival is reported as 100%.
Cc1ccc(-c2cc3nc(-c4ccccc4)cc(C(F)(F)F)n3n2)cc1 showed a survival of 80%.
With COCCNC(=O)CCCN1C(=O)CCn2nc(-c3cccn3C)cc21 the survival was 68%.
With Cc1ccc2sc(N(Cc3cccnc3)C(=O)CCS(=O)(=O)c3ccccc3)nc2c1C the survival was 1% (active).
For CC(=O)c1cc2c(cc1N/C(=N/S(=O)(=O)c1ccccc1)c1ccc(Cl)cc1)OCO2, the survival was -2% (active).
In the case of COC(=O)c1sccc1S(=O)(=O)N1CCN(c2cccc(C)c2C)CC1, the survival is reported as 67%.
Compound CCOc1cccc(C2Nc3ccccc3-c3cc(C)nn32)c1O (stereo not given) has a survival of 145%.
Work on CCCC(=O)c1cc(F)c(N2CCOCC2)cc1C yielded a survival of 121%.
In the case of COc1cc(C2c3c(-c4cc(C)ccc4O)n[nH]c3C(=O)N2Cc2ccco2)cc(OC)c1OC (stereo not given), the survival is reported as 73%.
For Cc1ccc(Cl)cc1NC(=O)c1cc(-c2ccc3c(c2)OCCO3)on1, the survival was 67%.
In the case of CCOc1ccc(NC(=O)c2ccc(-c3nc(COc4ccccc4)c(C)o3)cc2)cc1, the survival is reported as 89%.
In the case of Cc1ccc(C(=O)c2c(N)c(C(=O)Nc3ccccc3Cl)c3ccccn23)cc1, the survival is reported as 96%.
Work on Cn1cnc2c(=O)oc3ccc(S(=O)(=O)N4CCN(c5cccc(C(F)(F)F)c5)CC4)cc3c21 yielded a survival of 120%.
